About 410 targets per protein were measured; listed, in parts, are those with the strongest signals and a random draw of the rest.
Experiments:
Experiment in all cases: glycan array binding signal (z-score within array); higher = stronger binding
Settings in all cases: glycan notation: IUPAC condensed, linker removed
[1] = biological target: Fuc(a1-2)Gal(b1-3)GalNAc
How it was run: (§1)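 Glycan array binding is given as a within-array Z-score, which can be read as non-binding when negative. The arrays, 3228 of them, came from the Consortium for Functional Glycomics database and were retained only where the protein sequence was available. Z-scores were averaged across arrays of the same protein sequence at different concentrations or buffers and across linkers.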

[2] = biological target: Fuc(a1-2)Gal(b1-3)GlcNAc(b1-3)[Fuc(a1-2)Gal(b1-3)GlcNAc(b1-6)]GalNAc
How it was run: as §1

[3] = biological target: Fuc(a1-2)Gal(b1-3)[Fuc(a1-4)]GlcNAc(b1-2)Man(a1-3)[Fuc(a1-2)Gal(b1-3)[Fuc(a1-4)]GlcNAc(b1-2)Man(a1-3)]Man(b1-4)GlcNAc(b1-4)GlcNAc
How it was run: as §1

[4] = biological target: Fuc(a1-2)Gal(b1-4)Glc
How it was run: as §1

[5] = biological target: Fuc(a1-2)Gal(b1-4)GlcNAc(b1-2)Man(a1-3)[Fuc(a1-2)Gal(b1-4)GlcNAc(b1-2)Man(a1-6)]Man(b1-4)GlcNAc(b1-4)GlcNAc
How it was run: as §1

[6] = biological target: Fuc(a1-2)Gal(b1-4)GlcNAc(b1-2)[Fuc(a1-2)Gal(b1-4)GlcNAc(b1-4)]Man(a1-3)[Fuc(a1-2)Gal(b1-4)GlcNAc(b1-2)Man(a1-6)]Man(b1-4)GlcNAc(b1-4)GlcNAc
How it was run: as §1

[7] = biological target: Fuc(a1-2)Gal(b1-4)GlcNAc(b1-3)[Fuc(a1-3)[Gal(b1-4)]GlcNAc(b1-6)]Gal(b1-4)Glc
How it was run: as §1

[8] = biological target: Fuc(a1-2)Gal(b1-4)[Fuc(a1-3)]GlcNAc(b1-2)[Fuc(a1-2)Gal(b1-4)[Fuc(a1-3)]GlcNAc(b1-4)]Man(a1-3)[Fuc(a1-2)Gal(b1-4)[Fuc(a1-3)]GlcNAc(b1-2)Man(a1-6)]Man(b1-4)GlcNAc(b1-4)GlcNAc
How it was run: as §1

[9] = biological target: Fuc(a1-2)Gal6S(b1-4)Glc
How it was run: as §1

[10] = biological target: Fuc(a1-2)[Gal(a1-3)]Gal(b1-3)GlcNAc(b1-2)Man(a1-3)[Fuc(a1-2)[Gal(a1-3)]Gal(b1-3)GlcNAc(b1-2)Man(a1-6)]Man(b1-4)GlcNAc(b1-4)GlcNAc
How it was run: as §1

[11] = biological target: Gal(a1-3)[Gal(a1-4)]Gal(b1-4)GlcNAc
How it was run: as §1

[12] = biological target: Gal(a1-4)Gal(b1-4)GlcNAc(b1-3)Gal(b1-4)Glc
How it was run: as §1

[13] = biological target: Gal(b1-3)GlcNAc(b1-2)Man(a1-3)[Gal(b1-3)GlcNAc(b1-2)Man(a1-6)]Man(b1-4)GlcNAc(b1-4)GlcNAc
How it was run: as §1

[14] = biological target: Gal(b1-3)GlcNAc(b1-2)Man(a1-3)[Gal(b1-3)GlcNAc(b1-2)Man(a1-6)]Man(b1-4)GlcNAc(b1-4)[Fuc(a1-6)]GlcNAc
How it was run: as §1

[15] = biological target: Gal(b1-3)GlcNAc(b1-2)[Gal(b1-3)GlcNAc(b1-6)]Man(a1-6)[Gal(b1-3)GlcNAc(b1-2)Man(a1-3)]Man(b1-4)GlcNAc(b1-4)GlcNAc
How it was run: as §1

[16] = biological target: Gal(b1-3)GlcNAc(b1-3)Gal(b1-4)[Fuc(a1-3)]GlcNAc
How it was run: as §1

[17] = biological target: Gal(b1-4)GlcNAc(b1-2)Man(a1-3)[GlcNAc(b1-4)][Gal(b1-4)GlcNAc(b1-2)Man(a1-6)]Man(b1-4)GlcNAc(b1-4)GlcNAc
How it was run: as §1

[18] = biological target: Gal(b1-4)GlcNAc(b1-2)Man(a1-6)Man(b1-4)GlcNAc(b1-4)GlcNAc
How it was run: as §1

[19] = biological target: Gal(b1-4)GlcNAc(b1-3)Gal(b1-4)GlcNAc(b1-3)Gal(b1-4)GlcNAc(b1-3)Gal(b1-4)GlcNAc(b1-2)Man(a1-3)[Gal(b1-4)GlcNAc(b1-3)Gal(b1-4)GlcNAc(b1-3)Gal(b1-4)GlcNAc(b1-3)Gal(b1-4)GlcNAc(b1-2)Man(a1-6)]Man(b1-4)GlcNAc(b1-4)[Fuc(a1-6)]GlcNAc
How it was run: as §1

[20] = biological target: Gal(b1-4)GlcNAc(b1-3)Gal(b1-4)GlcNAc(b1-6)[Gal(b1-3)]GalNAc
How it was run: as §1

[21] = biological target: Gal(b1-6)Gal
How it was run: as §1

[22] = biological target: Gal3S6S(b1-4)GlcNAc
How it was run: as §1

[23] = biological target: Gal3S6S(b1-4)GlcNAc6S
How it was run: as §1

[24] = biological target: Gal6S(b1-3)GlcNAc
How it was run: as §1

[25] = biological target: Gal6S(b1-3)GlcNAc6S
How it was run: as §1

[26] = biological target: Gal6S(b1-4)Glc
How it was run: as §1

[27] = biological target: Gal6S(b1-4)Glc6S
How it was run: as §1

[28] = biological target: Gal6S(b1-4)GlcNAc
How it was run: as §1

[29] = biological target: Gal6S(b1-4)GlcNAc6S
How it was run: as §1

[30] = biological target: GalNAc(a1-3)GalNAc(b1-3)Gal(a1-4)Gal(b1-4)GlcNAc
How it was run: as §1

[31] = biological target: GalNAc(b1-4)Gal(b1-4)Glc
How it was run: as §1

[32] = biological target: GalNAc6S(b1-4)GlcNAc
How it was run: as §1

[33] = biological target: Glc(b1-4)Glc
How it was run: as §1

[34] = biological target: GlcA3S(b1-3)Gal(b1-4)GlcNAc(b1-2)Man
How it was run: as §1

[35] = biological target: GlcA3S(b1-3)Gal(b1-4)GlcNAc(b1-3)Gal(b1-4)Glc
How it was run: as §1

[36] = biological target: GlcNAc(a1-3)Gal(b1-4)GlcNAc
How it was run: as §1

[37] = biological target: GlcNAc(a1-6)Gal(b1-4)GlcNAc
How it was run: as §1

[38] = biological target: GlcNAc(b1-3)Gal(b1-4)GlcNAc(b1-3)Gal(b1-4)GlcNAc(b1-2)Man(a1-3)[GlcNAc(b1-3)Gal(b1-4)GlcNAc(b1-3)Gal(b1-4)GlcNAc(b1-2)Man(a1-6)]Man(b1-4)GlcNAc(b1-4)[Fuc(a1-6)]GlcNAc
How it was run: as §1

[39] = biological target: GlcNAc(b1-4)Gal(b1-4)GlcNAc
How it was run: as §1

[40] = biological target: Neu5Ac(a2-3)Gal(b1-4)GlcNAc(b1-2)Man(a1-3)[Neu5Ac(a2-3)Gal(b1-4)GlcNAc(b1-2)Man(a1-6)]Man(b1-4)GlcNAc(b1-4)[Fuc(a1-6)]GlcNAc
How it was run: as §1

[41] = biological target: Neu5Ac(a2-3)Gal(b1-4)GlcNAc(b1-3)Gal(b1-4)GlcNAc(b1-3)Gal(b1-4)GlcNAc
How it was run: as §1

[42] = biological target: Neu5Ac(a2-3)Gal(b1-4)GlcNAc(b1-3)Gal(b1-4)GlcNAc(b1-3)Gal(b1-4)GlcNAc(b1-2)Man(a1-3)[Neu5Ac(a2-3)Gal(b1-4)GlcNAc(b1-3)Gal(b1-4)GlcNAc(b1-3)Gal(b1-4)GlcNAc(b1-2)Man(a1-6)]GalNAc
How it was run: as §1

[43] = biological target: Neu5Ac(a2-3)Gal(b1-4)GlcNAc(b1-3)Gal(b1-4)GlcNAc(b1-3)[Neu5Ac(a2-3)Gal(b1-4)GlcNAc(b1-3)Gal(b1-4)GlcNAc(b1-6)]GalNAc
How it was run: as §1

[44] = biological target: Neu5Ac(a2-3)Gal(b1-4)[Fuc(a1-3)]GlcNAc(b1-3)Gal(b1-4)GlcNAc
How it was run: as §1

[45] = biological target: Neu5Ac(a2-3)Gal6S(b1-4)GlcNAc
How it was run: as §1

[46] = biological target: Neu5Ac(a2-6)Gal(b1-4)GlcNAc(b1-2)Man(a1-3)Man(b1-4)GlcNAc(b1-4)GlcNAc
How it was run: as §1

[47] = biological target: Neu5Ac(a2-6)Gal(b1-4)GlcNAc(b1-2)Man(a1-6)[Gal(b1-4)GlcNAc(b1-2)Man(a1-3)]Man(b1-4)GlcNAc(b1-4)GlcNAc
How it was run: as §1

[48] = biological target: Neu5Ac(a2-6)Gal(b1-4)GlcNAc(b1-6)[Gal(b1-3)]GalNAc
How it was run: as §1

[49] = biological target: Neu5Ac(a2-6)GlcNAc(b1-4)GlcNAc
How it was run: as §1

[50] = biological target: Neu5Gc(a2-8)Neu5Gc(a2-6)Gal(b1-4)GlcNAc
How it was run: as §1

B1: GS13846A-bth-444-19-444 (Bacteroides thetaiotaomicron) (protein)
chain: SCENEFDVSDKADSLISVTVNTLNNQAAYNVGETAQAELWIQRGGLKDASGKVQFVVDPLLLDSLNQEDKTNYELLPENCYEMTNTEFTVDKNELCGYITYHPEKILALSAYNETKYVLPLRLISNDLAINPARNTSFLAFTILEPIVHISNAGVYNINPDLTSTMDIQIGVPFTNKWDILCNLTEDLSLIDEYNQINKVNFTLLPENAYTAPESVTLQEGVSQITASYQLKNNLVPGNYILPIKIGSITASQGGVPNNSLVIDEESNVLFCIVKEGNKINKSGWEVIECSSEHAGNEATYMIDDNESTYWHCKFKNEAGSSVPPFHFIIDMKKEITIAQIDLLNRGDGAANNIKWVEFYASNNNSEWDKIGAGDFNDEGTRATFRYYVKSTKARYLKLIIPEGYGNNCPPAAIRELTVYGLEGNN
Q: Which results are given for B1?
A: glycan array binding signal (z-score) [1]: -0.247; glycan array binding signal (z-score) [2]: -0.101; glycan array binding signal (z-score) [3]: -0.423; glycan array binding signal (z-score) [4]: -0.176; glycan array binding signal (z-score) [5]: 0.384; glycan array binding signal (z-score) [6]: -0.079; glycan array binding signal (z-score) [7]: 0.069; glycan array binding signal (z-score) [8]: -0.407; glycan array binding signal (z-score) [9]: -0.234; glycan array binding signal (z-score) [10]: -0.305; glycan array binding signal (z-score) [11]: 2.7; glycan array binding signal (z-score) [12]: -0.018; glycan array binding signal (z-score) [13]: 0.242; glycan array binding signal (z-score) [14]: 3.4; glycan array binding signal (z-score) [15]: -0.163; glycan array binding signal (z-score) [16]: 0.028; glycan array binding signal (z-score) [17]: -0.238; glycan array binding signal (z-score) [18]: -0.133; glycan array binding signal (z-score) [19]: 0.486; glycan array binding signal (z-score) [20]: -0.308; glycan array binding signal (z-score) [21]: -0.188; glycan array binding signal (z-score) [22]: 6.47; glycan array binding signal (z-score) [23]: 6.71; glycan array binding signal (z-score) [24]: 7.3; glycan array binding signal (z-score) [25]: 6.28; glycan array binding signal (z-score) [26]: 3.68; glycan array binding signal (z-score) [27]: 12.7; glycan array binding signal (z-score) [28]: 4.8; glycan array binding signal (z-score) [29]: 8.87; glycan array binding signal (z-score) [30]: -0.175; glycan array binding signal (z-score) [31]: 0; glycan array binding signal (z-score) [32]: 5.49; glycan array binding signal (z-score) [33]: -0.32; glycan array binding signal (z-score) [34]: -0.266; glycan array binding signal (z-score) [35]: -0.082; glycan array binding signal (z-score) [36]: -0.214; glycan array binding signal (z-score) [37]: -0.052; glycan array binding signal (z-score) [38]: 0.103; glycan array binding signal (z-score) [39]: -0.193; glycan array binding signal (z-score) [40]: -0.407; glycan array binding signal (z-score) [41]: 0.067; glycan array binding signal (z-score) [42]: -0.089; glycan array binding signal (z-score) [43]: -0.336; glycan array binding signal (z-score) [44]: -0.205; glycan array binding signal (z-score) [45]: -0.129; glycan array binding signal (z-score) [46]: -0.287; glycan array binding signal (z-score) [47]: -0.298; glycan array binding signal (z-score) [48]: 1.86; glycan array binding signal (z-score) [49]: 0.027; glycan array binding signal (z-score) [50]: -0.262

Reference: the supplement of paper PMC8728848
